Assay results taken from PubChem BioAssay (EPA / NIEHS).
The source made the active and inactive calls. Rule for the calls: active = hit-call score of the fitted dose curve at least 0.9, where 1 is the maximum; inactive = score below 0.9.

Test: CCTE_Harrill_HTTr_Viability_MCF7: CCTE's 6-hour Cell Viability Assessment for the High-Throughput Transcriptomics (HTTr) Platform, in MCF-7 cells cultured in DMEM + 10% fetal bovine serum, Harrill Lab (AID 2284010)
From the text: This is a cell-based assay that evaluates cell viability using high content imaging to evaluate membrane integrity using propidium iodide dye exclusion in a 384 well format.One of seven assay components measured from the CCTE_Harrill_HTTr_Viability assay. This was part of a full screening experiment. This is a cell-based assay that evaluates cell viability in MCF-7 cells cultured in DMEM + 10% fetal bovine serum. High content imaging is used to evaluate membrane integrity using propidium iodide dye exclusion. Measurements are taken at 6 hours after chemical dosing in 384-well format.The assay component endpoint CCTE_Harrill_HTTr_Viability_MCF7 was analyzed with bidirectional fitting relation to DMSO as the negative control and baseline of activity. Using a type of viability reporter, gain-of-signal activity can be used to evaluate membrane integrity using propidium iodide dye exclusion to understand changes in cytotoxicity. To generalize the intended target to other relatable targets, this assay endpoint is annotated to cell cycle, where the subfamily is cytotoxicity.
Chemicals were tested in MCF7 cells in an eight point dilution series with a six hour exposure duration.

For `O=P1(NCCCl)OCCCN1CCCl` (stereo not given), which outcome is on record?
Its outcome is “inactive”.

Which outcome does the source give for `CC(C)(C)C(O)C(Oc1ccc(-c2ccccc2)cc1)n1cncn1` (stereo not given) here?
Its outcome is “inactive”.

For `[Cd+2].[Cl-].[Cl-]`, which outcome is on record?
The outcome was “inactive”.

For `ClC=C(Cl)CCl`, which outcome is on record?
Its outcome is “inactive”.

With `CN1C(=O)CCS(=O)(=O)C1c1ccc(Cl)cc1` (stereo not given) as the compound, how does the outcome read?
Its outcome is “inactive”.

For `C[N+](C)(C)CC(=O)[O-]`, which outcome is on record?
The outcome was “inactive”.

Which outcome does the source give for `c1ccc2cc3c(cc2c1)-c1cccc2cccc-3c12` here?
Its outcome is “inactive”.

For `O=CC=Cc1ccccc1`, which outcome is on record?
Its outcome is “inactive”.

With `O=S1OC[C@@H]2[C@H](CO1)[C@]1(Cl)C(Cl)=C(Cl)[C@]2(Cl)C1(Cl)Cl` (stereo not given in full) as the compound, how does the outcome read?
Its outcome is “inactive”.

For `C[C@]12CCC(=O)C(O)=C1CC[C@@H]1[C@@H]2CC[C@]2(C)C(=O)CC[C@@H]12`, which outcome is on record?
Its outcome is “inactive”.

For `CC(C)[C@@H](C(=O)O[C@@H](C#N)c1cccc(Oc2ccccc2)c1)c1ccc(Cl)cc1`, which outcome is on record?
The outcome was “inactive”.

For `Nc1ccccc1`, which outcome is on record?
Its outcome is “inactive”.

With `C[C@]12CC[C@H]3[C@@H](CC[C@@]45O[C@@H]4C(O)=C(C#N)C[C@]35C)[C@@H]1CC[C@@H]2O` as the compound, how does the outcome read?
Its outcome is “inactive”.

For `CC1(C)[C@H](C(=O)O[C@H](C#N)c2cccc(Oc3ccccc3)c2)[C@@H]1C=C(Br)Br`, which outcome is on record?
The outcome was “inactive”.

For `CC(C)(C)C(=O)CCl`, which outcome is on record?
Its outcome is “inactive”.

With `O=S(=O)(c1ccccc1)c1ccccc1` as the compound, how does the outcome read?
The outcome was “inactive”.

For `O=c1[nH]c2c(c(=O)n1C1CCCCC1)CCC2`, which outcome is on record?
The outcome was “inactive”.

For `CCC[N+](=O)[O-]`, which outcome is on record?
The outcome was “inactive”.

Which outcome does the source give for `CC(C)(Cl)Cl` here?
The outcome was “inactive”.

For `O=S(=O)(O)O`, which outcome is on record?
The outcome was “inactive”.

With `CCCCc1c(C)nc(NCC)[nH]c1=O` as the compound, how does the outcome read?
Its outcome is “inactive”.

For `[Cl-].[Cl-].[Cl-].[Gd+3]`, which outcome is on record?
The outcome was “inactive”.

Which outcome does the source give for `CCCCCCCCCCCCN=C(N)N` here?
Its outcome is “inactive”.

Which AC50 does the source give for `N#Cc1sc2c(=O)c3ccccc3c(=O)c=2sc1C#N` here?
Its AC50 is 11.1 µM (active).

Which outcome does the source give for `CN(C)CCC#N` here?
The outcome was “inactive”.

Which outcome does the source give for `COP(=S)(Oc1cc(Cl)c(Br)cc1Cl)c1ccccc1` (stereo not given) here?
The outcome was “inactive”.

Which outcome does the source give for `O=C(O)CCCOC(=O)c1ccccc1C(=O)O` here?
Its outcome is “inactive”.

Which outcome does the source give for `CN(C)N` here?
The outcome was “inactive”.

For `N#CCCCCC#N`, which outcome is on record?
The outcome was “inactive”.

For `CNC(=N[N+](=O)[O-])NCC1CCOC1` (stereo not given), which outcome is on record?
Its outcome is “inactive”.

Which outcome does the source give for `Cc1cc(N)ccc1N` here?
The outcome was “inactive”.

Which outcome does the source give for `c1cc(OCC2CO2)ccc1Cc1ccc(OCC2CO2)cc1` (stereo not given) here?
The outcome was “inactive”.

For `O=CNC(N1CCN(C(NC=O)C(Cl)(Cl)Cl)CC1)C(Cl)(Cl)Cl` (stereo not given), which outcome is on record?
Its outcome is “inactive”.

With `CC(Cc1ccc(C(C)(C)C)cc1)CN1C[C@@H](C)O[C@@H](C)C1` (stereo not given in full) as the compound, how does the outcome read?
The outcome was “inactive”.

For `CC(C)(O)C#N`, which outcome is on record?
Its outcome is “inactive”.

Which AC50 does the source give for `O=C(O)c1ccccc1C(=O)Nc1cccc2ccccc12` here?
The AC50 was 53.8 µM (active).

With `CNC(=O)ON=C(CSC)C(C)(C)C` as the compound, how does the outcome read?
Its outcome is “inactive”.

Which outcome does the source give for `C=CCN(CC=C)C(=O)C(Cl)Cl` here?
Its outcome is “inactive”.

For `CC(Oc1ccc(Oc2ncc(C(F)(F)F)cc2Cl)cc1)C(=O)O` (stereo not given), which outcome is on record?
Its outcome is “inactive”.

With `Oc1ccc(Cl)cc1` as the compound, how does the outcome read?
The outcome was “inactive”.
